In article PMC12136788:
Substitutions are numbered along the chain they refer to. In all, about 24,000 sequences were measured (“enrichment r”: median about 0.99, highest 2% from about 3.7 on). Many of the other results were omitted from the sample, so the highest values are more common in it than they were.

T1: UNK ZnF1-3 (human, UniProt Q9C0B0 31-174)
T1 sequence: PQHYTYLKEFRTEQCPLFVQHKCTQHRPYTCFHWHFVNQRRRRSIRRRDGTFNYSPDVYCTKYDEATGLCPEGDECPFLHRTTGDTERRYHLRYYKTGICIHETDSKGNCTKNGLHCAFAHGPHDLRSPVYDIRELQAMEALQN

B1: chr12:8945443:8945444:+_ENSMUSG00000020585_ENSMUST00000020909|mus_mus|motif|central (ssRNA)
RNA: GGGAGUUCUACAGUCCGACGAUCUGGAAACGUACAAAUGAGAAGCAUGCAACCAUCAUCUUCCACAGUCAAGUCAAACUGCGGUUUCUCUCUCUCUCCUGUUUCAUAGAGCUGGAAACUGCAGGUGUUAUACCCAACCUAUUCCAACAGAGGAUUGAGCAUCA
B2: 117863777_117864697_1263_CDS_ENSMUSG00000017715_ENSMUST00000132676|mouse|control|control (ssRNA)
RNA: GGGAGUUCUACAGUCCGACGAUCGCGGUCCUGGCGGUUGGUGAAGUAUGAGUCACUCAGGUUUGCACCACUCAGGAUGACGUUGUUGUCAAAGAGGUACACCUUGAUGUGCUGGAGGCCGAUGGUCUCAUUGAAGCGCUCAGGCAACAGAGGAUUGAGCAUCA
B3: chr6:41757443:41757444:+_ENSG00000214736_ENST00000398881|hu_mus|hu_hu_hu_mus_False|1_38 (ssRNA)
RNA: GGGAGUUCUACAGUCCGACGAUCGAACCGUGCAGAGGCAACAUCUCAGCCGACACUGGGGGAUGGGGGGGCAGUGGGGGGGGGUUCAGGCAAGGAGAAGAAAAGUGCUUCAGCUGCCACUCAGGUAGGAUCUUGUGGGGCACACAACAGAGGAUUGAGCAUCA
B4: chr6:41757443:41757444:+_ENSG00000214736_ENST00000398881|hu_mus|hu_hu_hu_mus_False|28_38 (ssRNA)
RNA: GGGAGUUCUACAGUCCGACGAUCGAACCGUGCAGAGGCAACAUCUCAGCCGACACUGGGGGAUGGGGGGGCAGUGGGGGGGGGUUCAGGCAAGGAGAAGAAAAGUGCCCAUCUGAACACUCAGGUAGGAUCUUGUGGUCACAGCAACAGAGGAUUGAGCAUCA
B5: chr6:41757443:41757444:+_ENSG00000214736_ENST00000398881|hu_mus|hu_hu_hu_mus_False|28_28 (ssRNA)
RNA: B4 RNA with A98G, A100G, A102G, A103U, G104C, U105A, G106A
B6: 66332798_66333947_12362_CDS_ENSMUSG00000038664_ENSMUST00000042824|mouse|control|control (ssRNA)
RNA: GGGAGUUCUACAGUCCGACGAUCUUCACCACUUUCUGUCAAGGCCAUUGAGUGCCCAUCUGAGCCACAGGAAGUCACCAGCUGGGUCACCACAAAACCUUGUAGGGCUGAAAUCACAGUCAGCACAUGAAGGUCGUCUGAAUUCAACAGAGGAUUGAGCAUCA
B7: chr10:127876205:127876206:+_ENSMUSG00000025373_ENSMUST00000096386|mus_mus|FALSE|FALSE (ssRNA)
RNA: GGGAGUUCUACAGUCCGACGAUCGGGGCCACCGAGGCAACACAGACACCCUCUUGAGGCAGUGCCGUUCUGGAUCAGCAGAGCCAGACAGCAGCUUCCUGCUGAGUGUACGAACACCAGUGCUCUCACGCCCACCCCUUCCUUCAACAGAGGAUUGAGCAUCA
B8: chr15:43699750:43699751:-_ENSG00000067369_ENST00000382044|hu_hu|motif|central (ssRNA)
RNA: GGGAGUUCUACAGUCCGACGAUCACACUUCAGCACCGAGGCUGGGCAUGAGGGGUCCGUCACCACCACAUCAAAUACCCCGGAAGCAAUAUCUUUGUUAUGGGCACUUGAAUGGUGCUGCUUCACAGAGGCUGCACCACCAGUCAACAGAGGAUUGAGCAUCA
B9: chr6:41757443:41757444:+_ENSG00000214736_ENST00000398881|hu_mus|hu_hu_hu_mus_False|1_68 (ssRNA)
RNA: GGGAGUUCUACAGUCCGACGAUCGAACCGUGCAGAGGCAACAUCUCAGCCGACACUGGGGGAUGGGGGAACAAAAGGGGGGGGUUCAGGCAAGGAGAGGGAGUCAACUUCAGCUGCCACUCAGGUAGGAUCUUGUGGGGCACACAACAGAGGAUUGAGCAUCA
B10: chr6:41757443:41757444:+_ENSG00000214736_ENST00000398881|hu_mus|hu_hu_hu_mus_False|18_28 (ssRNA)
RNA: GGGAGUUCUACAGUCCGACGAUCGAACCGUGCAGAGGCAACAUCUCAGCCGACACUGGGGGAUGGGGGGGCAGUGGGGGGGGGUUCAGGCAAGGAGAGGGAGUCAACCCAUCUGAAUCAAACUUCAGGAUCUUGUGGUCACAGCAACAGAGGAUUGAGCAUCA
B11: chr10:77750680:77750681:-_ENSMUSG00000001211_ENSMUST00000139282|mus_hu|FALSE|FALSE (ssRNA)
RNA: GGGAGUUCUACAGUCCGACGAUCGCGGCGGUAGAGCUGCUUGCUGACCGGCCAGAGCGCCAGCGUGCACAGCUGGACGAAGUUGAUGACCAGACCACUCACCACGAAGACAAAGCCGACCAGCAGGUGCAGCACGAACUGGGUCAACAGAGGAUUGAGCAUCA
B12: chr7:133639990:133639991:-_ENSMUSG00000032637_ENSMUST00000167759|mus_hu|FALSE|FALSE (ssRNA)
RNA: GGGAGUUCUACAGUCCGACGAUCGGUAGAGAGUUCUUUUACAUCUGUGGGGGCCAGGGAGAUCUUUGGAGAAGCUGGAGAAAUGGAGCCCACUCCAGGAUCUGAGACUGAUGAGGUCACAGGGAUGGAGGCUGAAGAGGUUGGCAACAGAGGAUUGAGCAUCA
B13: 53565353_53565853_12282_CDS_ENSG00000086758_ENST00000262854|human|control|control (ssRNA)
RNA: GGGAGUUCUACAGUCCGACGAUCCCCAUCAGCAAGGUGGGUCGUGGACUGCCGUAGGAUCUGGUUUAACACAGUGCGGUGAGUCUCUGCAAAGCGAAGGAACUUCUGUGUGUCAGGGGGCAGGCUUGAGGAGAUGUGCAUAGACAACAGAGGAUUGAGCAUCA
B14: chr6:41757443:41757444:+_ENSG00000214736_ENST00000398881|hu_mus|hu_hu_hu_mus_False|58_58 (ssRNA)
RNA: GGGAGUUCUACAGUCCGACGAUCGAACCGUGCAGAGGCAACAUCUCAGCCGACACUGGGGGAUGGGGGGGCAGUGGGAAACUAGGCAGGCAAGGAGAGGGAGUCAACUUCAGCUGCCACUCAGGUAGGAUCUUGUGGUCACAGCAACAGAGGAUUGAGCAUCA

Molecular target: T1, UNK ZnF1-3
Test: nsRBNS (natural sequence RNA bind-n-seq); RBNS binding buffer (assumed for nsRBNS): 25 mM Tris pH 7.5, 150 mM KCl, 3 mM MgCl2, 0.01% Triton X-100, 500 ug/ml BSA, 20 U/ml SUPERase-In, 4 C; UNK is unkempt and MSI1 is Musashi-1; names of the RNAs are library labels; protein concentration not given here; high values mean tight binding

Binder	binding signal [enrichment R]
B1	0.736
B2	0.897
B3	4.72
B4	3.96
B5	5.01
B6	0.824
B7	1.13
B8	0.852
B9	3.16
B10	5.1
B11	0.809
B12	2.03
B13	1.49
B14	2.2
